# Screening data (PubChem BioAssay)
# Shown are actives, neighbours in structure and some others; about 6.9% of the full set was active somewhere.
# MCF10A rerep: A quantitative high throughput screen for small molecules that induce DNA re-replication in MCF 10a normal breast cells | 350,000 tested, 2.9% active | MCF 10A DNA re-replication, Hoechst nuclear intensity, 48 h | Potency, µM (titrated, usually from 46.1 µM), for the others: at the top dose activity, positive = re-replication, usual class: activators | AID 624296, 2012; further: potency means the concentration at half of the fitted maximal effect; % of control where 0% means no effect; nearly all actives have a fitted effect of over 50% in size
# Giardia kill: Small Molecules that selectively kill Giardia lamblia: qHTS; Giardia lamblia trophozoite viability; activity change, % at 7.66 µM, hits read low; 340,000 tested, 0.15% active; AID 540267, 2011; in the data active means activity change below about -80%; inconclusive means between about -30% and that limit;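 further: parasites exposed to compound for two days anaerobically before the ATP read; on the % scale 0 is the no-effect control and ±100 the full control effect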
#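 Giardia lamblia trophozoites (100 cells/well) were incubated with compounds for 48 h at 37 deg C under anaerobic conditions. Viability was read as ATP content by one-step luminescence after 15-30 min at room temperature.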
# Vif-A3G inh: qHTS for Inhibitors of Vif-A3G Interactions: qHTS; AID 602310, 2012; Potency, µM (series often up to 46.1 µM), without a hit: top-dose activity, negative = active, hits mostly inhibitors; HeLa A3G-eYFP + Vif (tagged APOBEC3G with the HIV-1 protein that degrades it), YFP fluorescence, overnight; 410,000 tested, 0.076% active; DNA dC->dU-editing enzyme APOBEC-3G (Homo sapiens), Q9HC16; further: potency means the concentration at half of the fitted maximal effect; on the % scale 0 is the no-effect control and ±100 the full control effect; nearly all actives have a fitted effect of over 60% in size
# Target sequence (Q9HC16 whole entry, looked up): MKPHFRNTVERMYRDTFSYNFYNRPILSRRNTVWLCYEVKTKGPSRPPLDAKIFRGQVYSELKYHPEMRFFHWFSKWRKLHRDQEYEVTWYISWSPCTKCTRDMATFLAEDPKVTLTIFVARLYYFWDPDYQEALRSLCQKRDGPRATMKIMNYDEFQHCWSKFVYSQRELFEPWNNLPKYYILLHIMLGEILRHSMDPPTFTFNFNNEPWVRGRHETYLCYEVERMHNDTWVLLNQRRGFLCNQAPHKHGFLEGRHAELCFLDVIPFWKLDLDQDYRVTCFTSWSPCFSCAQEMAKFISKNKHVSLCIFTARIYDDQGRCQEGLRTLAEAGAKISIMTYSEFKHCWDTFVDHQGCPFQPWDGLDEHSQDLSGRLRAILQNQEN
#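 Read-out is eYFP fluorescence (Ex 488/Em 500-530) from Vif-expressing HeLa A3G-eYFP cells; more signal means A3G escaped Vif-mediated degradation. Cells plated overnight, compound pinned in, incubated overnight at 37 deg C.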
# IL1B secr inh: qHTS for Inhibitors of Inflammasome Signaling: IL-1-beta AlphaLISA Primary Screen. THP-1 LPS/ATP IL-1B secretion, AlphaLISA, 16 h; hits give low values. activity change, % at 57.5 µM. 360,000 tested, 4.7% active. AID 743279, 2014; in the data active means activity change below about -50%; inconclusive means mostly about -30% to -49%; further: on the % scale 0 is the no-effect control and ±100 the full control effect
#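 THP-1 cells pretreated 1 hr with compounds (up to 57.5 uM final), then stimulated with LPS (250 ng/mL final) plus ATP (1.25 mM final); secreted IL-1B measured by AlphaLISA after 16 hr, decreased signal indicating inhibition.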
# SW480 rerep: A quantitative high throughput screen for small molecules that induce DNA re-replication in SW480 colon adenocarcinoma cells | Potency, µM (titrated, usually from 46.1 µM), for inactives: at the top dose re-replication activation, actives largely listed as activators | SW480 DNA re-replication, Hoechst DNA content imaging, 48 h | AID 624297, 2012 | 340,000 tested, 1.8% active; further: potency means the concentration at half of the fitted maximal effect; % of control where 0% means no effect; nearly all actives have a fitted effect of over 55% in size
#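 SW480 cells exposed to compounds for 48 hr at 37 C, 5% CO2, then Hoechst-stained 40 min. Nuclear DNA content imaged by fluorescence scanning (405 nm excitation, 500-530 nm emission); re-replication scored as increased high-intensity nuclei.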
# Vif-APOBEC3F blk: qHTS for Inhibitors of Vif-A3F Interactions: qHTS; HeLa A3F-eYFP + Vif (tagged APOBEC3F with the HIV-1 protein that degrades it), YFP fluorescence increase; Potency, µM (top dose mostly 46.1 µM), without a hit: top-dose activity, negative = active; 390,000 tested, 0.2% active; AID 602313, 2012; further: potency means the concentration at half of the fitted maximal effect; % of control where 0% means no effect; nearly all actives have a fitted effect of over 65% in size
#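 HeLa cells stably expressing Vif plus C-terminally eYFP-tagged A3F were seeded, incubated overnight at 37 deg C, dosed with compound, incubated overnight again at 37 deg C. Yellow fluorescence (Ex 488/Em 500-530) reported blocked Vif-mediated A3F-eYFP degradation.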
# An asterisk follows results filed as active; ? = inconclusive; / = no result shown. Unless noted, the call rests on the fitted dose curve; in most records, active means well fitted curve in the direction sought with a large enough effect; inconclusive means small, poorly fitted or top-dose-only effect, or another doubt; inactive means no such curve, though single readings can be large; an effect the other way counts as inactive or inconclusive.
SMILES,MCF10A rerep,Giardia kill,Vif-A3G inh,IL1B secr inh,SW480 rerep,Vif-APOBEC3F blk
CCOc1ccccc1NC(=O)CC(c1ccc(F)cc1)N1Cc2ccccc2C1=O (stereo not given),/,/,-7.6%,/,/,6.7%
O=C(CCCCCn1c(=S)[nH]c2ccc(N3CCOCC3)cc2c1=O)NCc1cccc(Cl)c1,16.4µM*,11.9,-1.4%,44.8,?,?
O=[N+]([O-])c1ccc(Nc2nc(NCCN3CCOCC3)nc(Nc3ccc(I)cc3)n2)cc1,/,/,-6.0%,/,/,/
Oc1ccccc1-c1nc2c3ccccc3c3ccccc3c2[nH]1,18.4µM*,-22.9,-1.2%,28.7,?,?
COc1ccccc1N1CCN(CC(O)COc2ccc3c(c2)CCC3)CC1 (stereo not given),?,-19.8,-0.5%,-64.2*,?,0.0%
CON(C)C(=O)CCN(Cc1ccccc1)C(=O)OC(C)(C)C,2.0%,-11.0,3.9%,-2.6,-13.4%,2.2%
COc1ccccc1-c1c(C)nn2c(N3CCN(c4ccc(F)cc4)CC3)cc(C)nc12,/,/,0.5%,/,/,5.1%
C=Cc1ccc(Cn2c(=O)n(CCCOC)c(=O)c3sccc32)cc1,0.6%,-3.3,2.2%,-88.0*,24.5%,-3.1%
COc1ccc2[nH]c(C)cc(=O)c2c1,-1.4%,11.3,-0.3%,17.7,-3.4%,2.2%
Cn1cc(CN2CCCC(C(=O)c3cc(F)ccc3F)C2)c2ccccc21 (stereo not given),-22.6%,-2.6,0.8%,-70.9*,0.2%,-13.3%
CCN1C(=O)/C(=C2/Sc3ccccc3N2CC)SC1=S,-6.1%,-8.8,-2.5%,-0.5,-11.4%,1.2%
CCc1ccc(NC(=O)CN2CCCN(S(=O)(=O)c3ccc(F)cc3)CC2)cc1,?,-4.6,-0.8%,-59.2*,-5.0%,2.9%
CC1CC(C)CN(C(=O)c2ccc3ccccc3c2)C1 (stereo not given),5.0%,-12.8,-1.5%,-50.9*,-20.7%,2.1%
COC(=O)c1cc(OC)c(OC)cc1NC(=O)c1ccco1,2.8%,3.6,-0.9%,-62.1*,10.3%,-3.5%
O=C(CNC(=O)c1ccco1)OCC(=O)c1ccc([N+](=O)[O-])cc1,3.3%,-5.0,0.6%,-76.5*,-1.1%,-7.6%
CO[C@H]1C[C@@H]2CC[C@@H](C)[C@@](O)(O2)C(=O)C(=O)N2CCCC[C@H]2C(=O)O[C@H]([C@H](C)C[C@@H]2CC[C@@H](OC(=O)C(C)(CO)CO)[C@H](OC)C2)CC(=O)[C@H](C)/C=C(\C)[C@@H](O)[C@@H](OC)C(=O)[C@H](C)C[C@H](C)/C=C/C=C/C=C/1C,3.6%,/,/,/,-0.6%,/
CCC1CN(C(=O)N2CCC(C(=O)NCCc3cc(OC)ccc3OC)CC2)c2ccccc2O1 (stereo not given),/,/,2.7%,/,/,1.0%
Cc1ccc(C)c(NC(=O)c2nc(S(=O)(=O)Cc3ccc(F)cc3)ncc2Cl)c1,/,/,-31.0%,/,/,-4.6%
COc1ccc(C(=O)NN/C=C/C(=O)c2ccc(Br)cc2)cc1,/,/,-1.2%,69.3,/,-30.3%
C[N+]1=C(/C=C/Nc2ccccc2Cl)C(C)(C)c2ccccc21,5.3%,-2.2,-0.8%,-5.8,8.2%,9.8%
COc1ccccc1NC(=O)CSc1nnc(CC(=O)Nc2ccccc2C)n1C,1.3%,-23.9,-0.4%,0.2,-2.1%,3.6%
O=C(CN1C(=O)S/C(=C\C=C\c2ccccc2)C1=O)Nc1cccc(O)c1,?,-21.2,-25.8%,-109.8*,?,-6.6%
c1ccc(Nc2nc(-c3ccccc3)c(-c3ccccc3)s2)cc1,/,-4.6,/,/,/,/
C=C1CCC[C@]2(C)C[C@H]3OC(=O)C(CNC(C)(CO)CO)[C@H]3CC12 (stereo not given in full),?,4.7,-16.3%,-96.2*,?,0.7%
O=C(CCl)c1ccc(Cc2ncc(C(F)(F)F)cc2Cl)s1,?,-10.1,-10.7%,-103.9*,?,-12.0%
CCOc1ccc(C(=O)Nc2ccc3c(c2)OCCO3)cc1[N+](=O)[O-],-0.2%,17.3,3.9%,-58.1*,-0.3%,0.4%
CC(C)OC(=O)C(C(=O)C(F)(F)F)c1cc(NS(=O)(=O)c2ccc3ccccc3c2)c2ccccc2c1O (stereo not given),?,-2.6,-29.0%,-60.8*,?,-24.5%
